Reference: PubChem BioAssay AID1159580 (chemical genetic matrix, 2015)
The whole screen tested about 5,500 compounds, of which about 2,000 (36%) were called active. Another 18% or so got no clear call; they are omitted. Rule as the data show it: active = normalized growth mostly below about 0.91 (no sharp cut-off); inconclusive = no clear call, values can overlap the other calls; inactive = mostly above about 0.92. Some of the results follow.

Assay: chemical genetic growth profiling, strain panel (AID 1159580);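 also: tested at 20 µM; growth read once vehicle control cultures reached saturation at 30 °C; 1 = growth at the plate median or of vehicle wells; lower values mean less growth of the strain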
Conditions: growth OD

Measured: normalized growth

Nc1ccn(C2O[C@H](CO)[C@@H](O)[C@@H]2O)c(=O)n1 (stereo partly drawn)
inactive: S. cerevisiae deletion strains, locus YKL009W, strain mrt4, hits give low values 0.992 | S. cerevisiae deletion strains, locus YKL068W, hits give low values 0.994 | S. cerevisiae deletion strains, locus YKL085W, strain MDH1 (second series), hits give low values 1 | S. cerevisiae deletion strains, locus YKL085W, strain MDH1, hits give low values 1 | S. cerevisiae deletion strains, locus YKL160W, strain elf1, hits give low values 1.05 | S. cerevisiae deletion strains, locus YKL190W, strain CNB1, hits give low values 1.01 | S. cerevisiae deletion strains, locus YKR001C, strain vps1, hits give low values 1.01 | S. cerevisiae deletion strains, locus YKR026C, strain gcn3, hits give low values 0.999 | S. cerevisiae deletion strains, locus YKR091W, strain srl3, hits give low values 0.997 | S. cerevisiae deletion strains, locus YLL001W, strain dnm1, hits give low values 1.07 | S. cerevisiae deletion strains, locus YLL026W, hits give low values 0.994 | S. cerevisiae deletion strains, locus YLL041C, strain sdh2, hits give low values 0.981 | S. cerevisiae deletion strains, locus YLR027C, strain aat2, hits give low values 0.993 | S. cerevisiae deletion strains, locus YLR039C, strain RIC1, hits give low values 1.03 | S. cerevisiae deletion strains, locus YLR058C, strain SHM2, hits give low values 1.01 | S. cerevisiae deletion strains, locus YLR102C, strain apc9, hits give low values 0.977 | S. cerevisiae deletion strains, locus YLR113W, strain HOG1, hits give low values 1.04 | S. cerevisiae deletion strains, locus YLR221C, strain rsa3, hits give low values 1.06 | S. cerevisiae deletion strains, locus YLR258W, strain gsy2, hits give low values 1.02 | S. cerevisiae deletion strains, locus YLR262C, strain YPT6 (second series), hits give low values 1 | S. cerevisiae deletion strains, locus YLR262C, strain YPT6, hits give low values 1.01 | S. cerevisiae deletion strains, locus YLR268W, strain sec22, hits give low values 0.992 | S. cerevisiae deletion strains, locus YLR320W, strain mms22, hits give low values 1.06 | S. cerevisiae deletion strains, locus YLR330W, strain CHS5, hits give low values 1.01 | S. cerevisiae deletion strains, locus YLR342W, strain FKS1 (second series), hits give low values 1.02 | S. cerevisiae deletion strains, locus YLR342W, strain FKS1, hits give low values 0.994 | S. cerevisiae deletion strains, locus YLR357W, strain rsc2, hits give low values 0.988 | S. cerevisiae deletion strains, locus YLR370C, strain arc18, hits give low values 1.01 | S. cerevisiae deletion strains, locus YLR371W, strain rom2, hits give low values 0.995 | S. cerevisiae deletion strains, locus YLR384C, strain iki3, hits give low values 1 | S. cerevisiae deletion strains, locus YLR418C, strain cdc73, hits give low values 0.966 | S. cerevisiae deletion strains, locus YML016C, strain PPZ1, hits give low values 1.01 | S. cerevisiae deletion strains, locus YML032C, strain rad52, hits give low values 1.01 | S. cerevisiae deletion strains, locus YML120C, strain ndi1, hits give low values 1.02 | S. cerevisiae deletion strains, locus YML124C, strain tub3, hits give low values 0.988 | S. cerevisiae deletion strains, locus YMR058W, strain fet3, hits give low values 0.997 | S. cerevisiae deletion strains, locus YMR078C, strain ctf18, hits give low values 0.992 | S. cerevisiae deletion strains, locus YMR125W, strain sto1, hits give low values 0.996 | S. cerevisiae deletion strains, locus YMR129W, hits give low values 0.979 | S. cerevisiae deletion strains, locus YMR205C, strain PFK2, hits give low values 1.04 | S. cerevisiae deletion strains, locus YMR223W, strain ubp8, hits give low values 0.995 | S. cerevisiae deletion strains, locus YMR231W, strain pep5, hits give low values 0.989 | S. cerevisiae deletion strains, locus YMR263W, strain SAP30, hits give low values 1 | S. cerevisiae deletion strains, locus YMR307W, strain GAS1, hits give low values 1.04 | S. cerevisiae deletion strains, locus YNL067W, strain RPL9B, hits give low values 1 | S. cerevisiae deletion strains, locus YNL071W, strain lat1, hits give low values 0.977 | S. cerevisiae deletion strains, locus YNL128W, strain TEP1, hits give low values 1.02 | S. cerevisiae deletion strains, locus YNL183C, strain NPR1, hits give low values 0.964 | S. cerevisiae deletion strains, locus YNL209W, strain ssb2, hits give low values 0.994 | S. cerevisiae deletion strains, locus YNL233W, strain BNI4, hits give low values 0.991 | S. cerevisiae deletion strains, locus YNL248C, strain rpa49, hits give low values 0.993 | S. cerevisiae deletion strains, locus YNL250W, strain rad50, hits give low values 0.994 | S. cerevisiae deletion strains, locus YNL271C, strain bni1, hits give low values 0.996 | S. cerevisiae deletion strains, locus YNL298W, strain CLA4, hits give low values 0.998 | S. cerevisiae deletion strains, locus YNL307C, strain MCK1, hits give low values 0.997 | S. cerevisiae deletion strains, locus YNL322C, strain KRE1 (second series), hits give low values 1.01 | S. cerevisiae deletion strains, locus YNR049C, strain mso1, hits give low values 0.989 | S. cerevisiae deletion strains, locus YNR052C, strain pop2, hits give low values 0.996 | S. cerevisiae deletion strains, locus YOL006C, strain TOP1, hits give low values 1.05 | S. cerevisiae deletion strains, locus YOL012C, strain htz1 1.42 | S. cerevisiae deletion strains, locus YOL147C, strain pex11, hits give low values 0.992 | S. cerevisiae deletion strains, locus YOR001W, strain rrp6, hits give low values 0.933 | S. cerevisiae deletion strains, locus YOR061W, strain CKA2, hits give low values 1.01 | S. cerevisiae deletion strains, locus YOR069W, strain VPS5, hits give low values 1.01 | S. cerevisiae deletion strains, locus YOR070C, strain gyp1, hits give low values 0.993 | S. cerevisiae deletion strains, locus YOR080W, strain dia2, hits give low values 0.992 | S. cerevisiae deletion strains, locus YOR083W, strain WHI5, hits give low values 1.06 | S. cerevisiae deletion strains, locus YOR106W, strain vam3, hits give low values 1.08 | S. cerevisiae deletion strains, locus YOR136W, strain idh2, hits give low values 1 | S. cerevisiae deletion strains, locus YOR144C, strain elg1, hits give low values 1 | S. cerevisiae deletion strains, locus YOR184W, strain ser1, hits give low values 0.997 | S. cerevisiae deletion strains, locus YOR231W, strain MKK1, hits give low values 1.03 | S. cerevisiae deletion strains, locus YOR265W, strain rbl2, hits give low values 1 | S. cerevisiae deletion strains, locus YOR270C, strain vph1, hits give low values 1.05 | S. cerevisiae deletion strains, locus YOR290C, strain snf2, hits give low values 1.02 | S. cerevisiae deletion strains, locus YOR316C, strain cot1, hits give low values 0.993 | S. cerevisiae deletion strains, locus YPL051W, strain arl3, hits give low values 1.04 | S. cerevisiae deletion strains, locus YPL078C, strain atp4, hits give low values 1.04 | S. cerevisiae deletion strains, locus YPL106C, strain sse1, hits give low values 1.01 | S. cerevisiae deletion strains, locus YPL240C, strain hsp82, hits give low values 1.01 | S. cerevisiae deletion strains, locus YPL241C, strain CIN2, hits give low values 1.01 | S. cerevisiae deletion strains, locus YPL256C, strain CLN2, hits give low values 1.03 | S. cerevisiae deletion strains, locus YPR119W, strain clb2, hits give low values 0.986 | S. cerevisiae deletion strains, locus YPR141C, strain kar3, hits give low values 0.993 | S. cerevisiae deletion strains, locus YPR163C, strain tif3, hits give low values 1.01 | S. cerevisiae deletion strains, locus YPR167C, strain met16, hits give low values 0.995 | S. cerevisiae deletion strains, strain wtn01, hits give low values 0.993 | S. cerevisiae strains, strain wild type, hits give low values 1.01
